# Laboratory results as given in PubChem BioAssay AID1159580 (chemical genetic matrix, 2015).
# In all, about 5,500 compounds went through this assay and about 2,000 (36%) were called active. Inconclusive results (about 18%) are left out. Some of the results follow. A number with no mark means an inactive call. Cut-off read from the data, not from the text of the source: active = normalized growth mostly below about 0.91 (no sharp cut-off); inconclusive = no clear call, values can overlap the other calls; inactive = mostly above about 0.92.
# Experiment: chemical genetic growth profiling, strain panel (AID 1159580);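 note: tested at 20 µM; growth read once vehicle control cultures reached saturation at 30 °C; 1 = growth at the plate median or of vehicle wells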
# Settings: growth OD
# [1] = S. cerevisiae deletion strains, locus YAL013W, strain DEP1, stronger effect = lower value
# [2] = S. cerevisiae deletion strains, locus YBR229C, strain ROT2, stronger effect = lower value
# [3] = S. cerevisiae deletion strains, locus YDL101C, strain DUN1, stronger effect = lower value
# [4] = S. cerevisiae deletion strains, locus YDL134C, strain PPH21, stronger effect = lower value
# [5] = S. cerevisiae deletion strains, locus YDR150W, strain NUM1, stronger effect = lower value
# [6] = S. cerevisiae deletion strains, locus YEL061C, strain CIN8, stronger effect = lower value
# [7] = S. cerevisiae deletion strains, locus YGR078C, strain PAC10, stronger effect = lower value
# [8] = S. cerevisiae deletion strains, locus YHR030C, strain SLT2, stronger effect = lower value
# [9] = S. cerevisiae deletion strains, locus YHR087W, strain rtc3, stronger effect = lower value
# [10] = S. cerevisiae deletion strains, locus YJR043C, strain POL32, stronger effect = lower value
# [11] = S. cerevisiae deletion strains, locus YJR075W, strain HOC1, stronger effect = lower value
# [12] = S. cerevisiae deletion strains, locus YLR039C, strain RIC1, stronger effect = lower value
# [13] = S. cerevisiae deletion strains, locus YLR058C, strain SHM2 (second series), stronger effect = lower value
# [14] = S. cerevisiae deletion strains, locus YLR085C, strain ARP6, stronger effect = lower value
# [15] = S. cerevisiae deletion strains, locus YLR262C, strain YPT6, stronger effect = lower value
# [16] = S. cerevisiae deletion strains, locus YML094W, strain GIM5, stronger effect = lower value
# [17] = S. cerevisiae deletion strains, locus YMR219W, strain ESC1, stronger effect = lower value
# [18] = S. cerevisiae deletion strains, locus YMR263W, strain SAP30, stronger effect = lower value
# [19] = S. cerevisiae deletion strains, locus YNL153C, strain GIM3, stronger effect = lower value
# [20] = S. cerevisiae deletion strains, locus YNL298W, strain CLA4 (second series), stronger effect = lower value
# [21] = S. cerevisiae deletion strains, locus YNL322C, strain KRE1, stronger effect = lower value
# [22] = S. cerevisiae deletion strains, locus YNR030W, strain Alg12, stronger effect = lower value
# [23] = S. cerevisiae deletion strains, locus YOL006C, strain TOP1, stronger effect = lower value
# [24] = S. cerevisiae deletion strains, locus YPL055C, strain LGE1, stronger effect = lower value
# [25] = S. cerevisiae deletion strains, locus YPL241C, strain CIN2, stronger effect = lower value
# [26] = S. cerevisiae deletion strains, locus YPR135W, strain CTF4, stronger effect = lower value
structure (smiles),measurement,setting,value
COC(=O)/C(=C/N(C)C)Sc1cc(C)c(Cl)cc1Cl,normalized growth,[1],0.945
same,normalized growth,[2],0.968
same,normalized growth,[3],1.01
same,normalized growth,[4],0.983
same,normalized growth,[5],0.958
same,normalized growth,[6],0.951
same,normalized growth,[7],0.979
same,normalized growth,[8],0.296 (active)
same,normalized growth,[9],0.939
same,normalized growth,[10],0.983
same,normalized growth,[11],0.935
same,normalized growth,"S. cerevisiae deletion strains, locus YKL190W, strain CNB1, stronger effect = lower value",0.91 (active)
same,normalized growth,[12],0.622 (active)
same,normalized growth,[13],0.939
same,normalized growth,[14],0.91
same,normalized growth,[15],0.587 (active)
same,normalized growth,[16],0.914
same,normalized growth,[17],0.959
same,normalized growth,[18],0.946
same,normalized growth,[19],0.992
same,normalized growth,[20],0.925
same,normalized growth,[21],0.933 (active)
same,normalized growth,[22],0.942
same,normalized growth,[23],0.978
same,normalized growth,[24],0.922
same,normalized growth,[25],0.947
same,normalized growth,[26],0.747
CC(C)(C)c1cc(-c2csc(-c3ccc(Cl)cc3)n2)cc(C(C)(C)C)c1O,normalized growth,[1],1
same,normalized growth,[2],1.02
same,normalized growth,"S. cerevisiae deletion strains, locus YCL061C, strain MRC1, stronger effect = lower value",1.01
same,normalized growth,[3],1.02
same,normalized growth,[4],1.02
same,normalized growth,[5],0.943
same,normalized growth,[6],1.03
same,normalized growth,[7],1.01
same,normalized growth,[8],1.09
same,normalized growth,[9],1.01
same,normalized growth,"S. cerevisiae deletion strains, locus YJL187C, strain SWE1, stronger effect = lower value",1.02
same,normalized growth,[10],1.01
same,normalized growth,[11],1.03
same,normalized growth,[12],1.09
same,normalized growth,[13],1.02
same,normalized growth,[14],1.22 [resistant] (active)
same,normalized growth,[15],1.05
same,normalized growth,[16],1.03
same,normalized growth,[17],1.01
same,normalized growth,[18],0.96
same,normalized growth,[19],1
same,normalized growth,[20],1.04
same,normalized growth,[21],1.01
same,normalized growth,[22],1.03
same,normalized growth,[23],1.18
same,normalized growth,[24],0.911
same,normalized growth,[25],1.01
same,normalized growth,[26],1.07
same,normalized growth,"S. cerevisiae strains, strain wild type, stronger effect = lower value",1.02
Cc1ccc2nc(-c3ccc(Cl)cc3)cn2c1,normalized growth,"S. cerevisiae deletion strains, locus YAR019C, strain CDC15, stronger effect = lower value",0.961
same,normalized growth,"S. cerevisiae deletion strains, locus YBL105C, strain PKC1, stronger effect = lower value",0.97
same,normalized growth,"S. cerevisiae deletion strains, locus YBR135W, strain CKS1, stronger effect = lower value",0.968
same,normalized growth,"S. cerevisiae deletion strains, locus YBR136W, strain MEC1, stronger effect = lower value",0.968
same,normalized growth,"S. cerevisiae deletion strains, locus YBR160W, strain CDC28, stronger effect = lower value",0.954
same,normalized growth,"S. cerevisiae deletion strains, locus YDL017W, strain CDC7, stronger effect = lower value",0.964
same,normalized growth,"S. cerevisiae deletion strains, locus YDL028C, strain MPS1, stronger effect = lower value",0.974
same,normalized growth,[3],0.969
same,normalized growth,"S. cerevisiae deletion strains, locus YDL108W, strain KIN28, stronger effect = lower value",0.971
same,normalized growth,"S. cerevisiae deletion strains, locus YDL132W, strain cdc53, stronger effect = lower value",0.962
same,normalized growth,"S. cerevisiae deletion strains, locus YDL214C, strain PRR2, stronger effect = lower value",0.95
same,normalized growth,"S. cerevisiae deletion strains, locus YDR052C, strain DBF4, stronger effect = lower value",0.972
same,normalized growth,"S. cerevisiae deletion strains, locus YDR054C, strain cdc34, stronger effect = lower value",0.949
same,normalized growth,"S. cerevisiae deletion strains, locus YDR226W, strain ADK1, stronger effect = lower value",0.959
same,normalized growth,"S. cerevisiae deletion strains, locus YDR477W, strain SNF1, stronger effect = lower value",0.933
same,normalized growth,"S. cerevisiae deletion strains, locus YER123W, strain YCK3, stronger effect = lower value",0.89
same,normalized growth,"S. cerevisiae deletion strains, locus YER133W, strain GLC7, stronger effect = lower value",0.923
same,normalized growth,"S. cerevisiae deletion strains, locus YFL009W, strain cdc4, stronger effect = lower value",0.967
same,normalized growth,"S. cerevisiae deletion strains, locus YFL029C, strain CAK1, stronger effect = lower value",0.956
same,normalized growth,"S. cerevisiae deletion strains, locus YFR003C, strain YPI1, stronger effect = lower value",0.97
same,normalized growth,"S. cerevisiae deletion strains, locus YFR019W, strain FAB1, stronger effect = lower value",0.944
same,normalized growth,"S. cerevisiae deletion strains, locus YFR028C, strain CDC14, stronger effect = lower value",0.958
same,normalized growth,"S. cerevisiae deletion strains, locus YGR040W, strain KSS1, stronger effect = lower value",0.911
same,normalized growth,"S. cerevisiae deletion strains, locus YGR052W, strain FMP48, stronger effect = lower value",0.974
same,normalized growth,"S. cerevisiae deletion strains, locus YGR092W, strain DBF2, stronger effect = lower value",0.903
same,normalized growth,[8],0.889
same,normalized growth,"S. cerevisiae deletion strains, locus YHR079C, strain IRE1, stronger effect = lower value",0.936
same,normalized growth,"S. cerevisiae deletion strains, locus YHR082C, strain KSP1, stronger effect = lower value",1
same,normalized growth,"S. cerevisiae deletion strains, locus YHR205W, strain SCH9, stronger effect = lower value",0.966
same,normalized growth,"S. cerevisiae deletion strains, locus YIL147C, strain SLN1, stronger effect = lower value",0.975
same,normalized growth,"S. cerevisiae deletion strains, locus YJL095W, strain BCK1, stronger effect = lower value",0.948
same,normalized growth,"S. cerevisiae deletion strains, locus YJL128C, strain PBS2, stronger effect = lower value",0.966
same,normalized growth,"S. cerevisiae deletion strains, locus YJL157C, strain FAR1, stronger effect = lower value",0.92
same,normalized growth,"S. cerevisiae deletion strains, locus YJR016C, strain ILV3, stronger effect = lower value",0.97
same,normalized growth,"S. cerevisiae deletion strains, locus YJR066W, strain TOR1 (second series), stronger effect = lower value",0.937
same,normalized growth,"S. cerevisiae deletion strains, locus YJR066W, strain TOR1, stronger effect = lower value",0.953
same,normalized growth,"S. cerevisiae deletion strains, locus YKL048C, strain ELM1, stronger effect = lower value",0.956
same,normalized growth,"S. cerevisiae deletion strains, locus YKL067W, strain YNK1, stronger effect = lower value",0.936
same,normalized growth,"S. cerevisiae deletion strains, locus YKL101W, strain HSL1, stronger effect = lower value",0.953
same,normalized growth,"S. cerevisiae deletion strains, locus YKL193C, strain SDS22, stronger effect = lower value",0.961
same,normalized growth,"S. cerevisiae deletion strains, locus YKL203C, strain TOR2, stronger effect = lower value",0.97
same,normalized growth,"S. cerevisiae deletion strains, locus YLR113W, strain HOG1, stronger effect = lower value",0.906
same,normalized growth,"S. cerevisiae deletion strains, locus YLR133W, strain CKI1, stronger effect = lower value",0.953
same,normalized growth,"S. cerevisiae deletion strains, locus YLR403W, strain SFP1, stronger effect = lower value",0.93
same,normalized growth,"S. cerevisiae deletion strains, locus YML070W, strain DAK1, stronger effect = lower value",0.91
same,normalized growth,"S. cerevisiae deletion strains, locus YMR001C, strain CDC5, stronger effect = lower value",0.965
same,normalized growth,"S. cerevisiae deletion strains, locus YMR205C, strain PFK2 (second series), stronger effect = lower value",0.952
same,normalized growth,"S. cerevisiae deletion strains, locus YMR277W, strain FCP1, stronger effect = lower value",0.961
same,normalized growth,"S. cerevisiae deletion strains, locus YNL006W, strain LST8, stronger effect = lower value",0.962
same,normalized growth,"S. cerevisiae deletion strains, locus YNL020C, strain ARK1, stronger effect = lower value",0.946
same,normalized growth,"S. cerevisiae deletion strains, locus YNL161W, strain CBK1, stronger effect = lower value",0.961
same,normalized growth,"S. cerevisiae deletion strains, locus YNL183C, strain NPR1, stronger effect = lower value",0.928
same,normalized growth,"S. cerevisiae deletion strains, locus YNL207W, strain RIO2, stronger effect = lower value",0.97
same,normalized growth,"S. cerevisiae deletion strains, locus YNL222W, strain SSU72, stronger effect = lower value",0.958
same,normalized growth,"S. cerevisiae deletion strains, locus YNL307C, strain MCK1 (second series), stronger effect = lower value",0.907
same,normalized growth,"S. cerevisiae deletion strains, locus YOL078W, strain AVO1, stronger effect = lower value",0.97
same,normalized growth,"S. cerevisiae deletion strains, locus YOL136C, strain PFK27, stronger effect = lower value",0.921
same,normalized growth,"S. cerevisiae deletion strains, locus YOR061W, strain CKA2, stronger effect = lower value",0.948
same,normalized growth,"S. cerevisiae deletion strains, locus YOR119C, strain RIO1, stronger effect = lower value",0.982
same,normalized growth,"S. cerevisiae deletion strains, locus YOR231W, strain MKK1, stronger effect = lower value",0.884
same,normalized growth,"S. cerevisiae deletion strains, locus YOR329C, strain SCD5, stronger effect = lower value",0.969
same,normalized growth,"S. cerevisiae deletion strains, locus YPL031C, strain PHO85, stronger effect = lower value",0.949
same,normalized growth,"S. cerevisiae deletion strains, locus YPL153C, strain RAD53, stronger effect = lower value",0.899
same,normalized growth,"S. cerevisiae deletion strains, locus YPL204W, strain HRR25, stronger effect = lower value",0.9
same,normalized growth,"S. cerevisiae deletion strains, locus YPL209C, strain IPL1, stronger effect = lower value",0.959
same,normalized growth,"S. cerevisiae deletion strains, locus YPL256C, strain CLN2, stronger effect = lower value",0.909
same,normalized growth,"S. cerevisiae deletion strains, locus YPR025C, strain CCL1, stronger effect = lower value",0.969
same,normalized growth,"S. cerevisiae deletion strains, locus YPR106W, strain ISR1, stronger effect = lower value",0.964
same,normalized growth,"S. cerevisiae deletion strains, locus YPR111W, strain DBF20, stronger effect = lower value",0.96
same,normalized growth,"S. cerevisiae deletion strains, strain NNK1, stronger effect = lower value",0.986
same,normalized growth,"S. cerevisiae deletion strains, strain TSCII, stronger effect = lower value",0.959
